Our source for the Potency values is PubChem BioAssay (Tox21).

Results filed as inconclusive are left out. The source made the active and inactive calls. Unless noted, the call rests on the fitted dose curve; in most records, active means well fitted curve in the direction sought with a large enough effect in the repeat runs; inconclusive means weak or mixed curves; inactive means no such curve, though single readings can be large; an effect the other way counts as inactive or inconclusive.

The target in assay [1] is Aryl hydrocarbon receptor (Homo sapiens) (UniProt P35869). The experiment in a line: qHTS assay to identify small molecule that activate the aryl hydrocarbon receptor (AhR) signaling pathway (AID 743085). Further: nearly all actives have a fitted effect of over 15% in size. Further: potency means the concentration at half of the fitted maximal effect.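 On activation: HG2L7.5c1 human HepG2 liver cells with stably integrated DRE-driven firefly reporter; series mostly up to about 70 µM.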 The procedure, abridged:
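Measured in HG2L7.5c1 cells: CellTiter-Fluor signal (30 min incubation, 37C) for viability, then luciferase luminescence (30 min, room temperature). Compound contact time was 24 h at 37C, following a 5 h pre-incubation.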

Assay [2] in a line: qHTS assay to identify small molecule that activate the aryl hydrocarbon receptor (AhR) signaling pathway - cell viability counter screen (AID 743086).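 Further: HepG2 liver cells carrying the AhR DRE luciferase reporter; series mostly up to about 70 µM; nearly all actives have a fitted effect of over 45% in size.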 The essentials: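 HepG2-AhR-luc (HG2L7.5c1) cells, 4000/well, treated 24 h at 37 C with compound; viability measured as CellTiter-Fluor fluorescence after 30 min in the same wells as the luciferase read.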
Assay [3] addresses Peroxisome proliferator-activated receptor gamma (Homo sapiens) (UniProt P37231). The experiment in a line: qHTS assay to identify small molecule agonists of the peroxisome proliferator-activated receptor gamma (PPARg) signaling pathway (AID 743094; active means well fitted activation curve with a large enough effect in the signal ratio in the repeat runs, not every such curve was filed as active; the % refers to the signal ratio; further: potency means the concentration at half of the fitted maximal effect). The essentials: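 Reporter activation was scored by fluorescence of cleaved LiveBLAzer B/G substrate (1 h, room temperature) in PPARg-bla HEK293H cells previously treated 17 h at 37C with DMSO-dissolved compounds.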
Background: In qHTS, concentration-response curves come from the screen itself.

The nature of assay [4]: qHTS assay to identify small molecule antagonists of the peroxisome proliferator-activated receptor gamma (PPARg) signaling pathway - cell viability counter screen (AID 743194). Further: nearly all actives have a fitted effect of over 55% in size. The essentials:
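Cytotoxicity counter screen in PPARg-bla HEK293H cells, same wells as reporter assay. Compounds plus 50 nM rosiglitazone (final) for 17 h at 37 C, then viability read by CellTiter-Glo luminescence.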

Assay [5] in a line: qHTS assay for small molecule agonists of the antioxidant response element (ARE) signaling pathway (AID 743202; active means well fitted activation curve with a large enough effect in the signal ratio in the repeat runs, not every such curve was filed as active; the % refers to the signal ratio; further: potency means the concentration at half of the fitted maximal effect). The essentials: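 HepG2 ARE-bla reporter line, 2,000 cells/well; 5 h preincubation 37 C/5% CO2; compound (DMSO) 16 h 37 C; B/G FRET substrate 2 h RT; fluorescence intensity.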
Assay [6] can be described thus: qHTS assay for small molecule agonists of the antioxidant response element (ARE) signaling pathway - cell viability counter screen (AID 743203; calls by dose curve; further: nearly all actives have a fitted effect of over 55% in size). The essentials:
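Viability counter screen: stably transfected ARE-bla HepG2 line, 16 hrs compound exposure at 37C/5% CO2, ATP-based CellTiter-Glo luminescence measured in the reporter wells.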

Assay [7] can be described thus: qHTS assay for small molecule activators of the heat shock response signaling pathway - cell viability counter screen (AID 743209). Further: nearly all actives have a fitted effect of over 50% in size. The essentials: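 Viability of HSE-bla HeLa cells is measured with CellTiter-Glo in the wells already used for the reporter read. Compound exposure lasts 5 h at 37 C, and luminescence is read after 30 min at room temperature.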
The nature of assay [8]: qHTS assay for small molecule activators of the heat shock response signaling pathway (AID 743210; active means well fitted activation curve with a large enough effect in the signal ratio in the repeat runs, with a control signal flat, not every such curve was filed as active; the % refers to the signal ratio; further: series mostly up to about 63 µM). The essentials: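 Beta-lactamase reporter read-out: FRET substrate fluorescence after 2.5 h at RT, following 5 h compound treatment at 37 C of HeLa cells carrying HSE-driven bla reporter; quantitative HTS format.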
Assay [9] is described as follows: qHTS assay to identify small molecule agonists of the peroxisome proliferator-activated receptor delta (PPARd) signaling pathway - cell viability counter screen (AID 743211). Further: nearly all actives have a fitted effect of over 55% in size. The procedure, abridged: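 Following 5 h plating at 37 C and 5% CO2, PPARd UAS-bla HEK293H cells took up test compounds for 17 h. Viability was quantified by luminescence 30 min after CellTiter-Glo addition at room temperature.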

The target in assay [10] is Peroxisome proliferator-activated receptor gamma (Homo sapiens) (UniProt P37231). In words: qHTS assay to identify small molecule antagonists of the peroxisome proliferator-activated receptor gamma (PPARg) signaling pathway (AID 743191; calls by dose curve; further: series mostly up to about 63 µM; nearly all actives have a fitted effect of over 30% in size). The procedure, abridged: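 GeneBLAzer PPARg UAS-bla HEK293H cells, 5 h post-plating, exposed to compounds 17 h at 37C. LiveBLAzer B/G FRET substrate added for 1 h at room temperature; beta-lactamase reporter read by fluorescence intensity.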
Sequence of Peroxisome proliferator-activated receptor gamma (Homo sapiens) (P37231 whole entry, looked up): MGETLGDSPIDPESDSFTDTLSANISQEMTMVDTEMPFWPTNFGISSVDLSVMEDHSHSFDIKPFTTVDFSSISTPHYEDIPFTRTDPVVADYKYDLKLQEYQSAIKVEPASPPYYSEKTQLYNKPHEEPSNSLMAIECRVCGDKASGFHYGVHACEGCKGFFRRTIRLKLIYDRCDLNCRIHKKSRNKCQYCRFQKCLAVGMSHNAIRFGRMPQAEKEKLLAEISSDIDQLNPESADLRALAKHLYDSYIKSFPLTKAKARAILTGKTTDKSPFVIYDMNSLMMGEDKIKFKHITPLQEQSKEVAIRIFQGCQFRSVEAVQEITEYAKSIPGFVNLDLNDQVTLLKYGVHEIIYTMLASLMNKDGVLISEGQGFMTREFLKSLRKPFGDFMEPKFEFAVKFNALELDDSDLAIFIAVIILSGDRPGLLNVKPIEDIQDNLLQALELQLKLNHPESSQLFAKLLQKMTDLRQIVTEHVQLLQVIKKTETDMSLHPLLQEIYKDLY

Sequence of Aryl hydrocarbon receptor (Homo sapiens) (P35869 whole entry, looked up): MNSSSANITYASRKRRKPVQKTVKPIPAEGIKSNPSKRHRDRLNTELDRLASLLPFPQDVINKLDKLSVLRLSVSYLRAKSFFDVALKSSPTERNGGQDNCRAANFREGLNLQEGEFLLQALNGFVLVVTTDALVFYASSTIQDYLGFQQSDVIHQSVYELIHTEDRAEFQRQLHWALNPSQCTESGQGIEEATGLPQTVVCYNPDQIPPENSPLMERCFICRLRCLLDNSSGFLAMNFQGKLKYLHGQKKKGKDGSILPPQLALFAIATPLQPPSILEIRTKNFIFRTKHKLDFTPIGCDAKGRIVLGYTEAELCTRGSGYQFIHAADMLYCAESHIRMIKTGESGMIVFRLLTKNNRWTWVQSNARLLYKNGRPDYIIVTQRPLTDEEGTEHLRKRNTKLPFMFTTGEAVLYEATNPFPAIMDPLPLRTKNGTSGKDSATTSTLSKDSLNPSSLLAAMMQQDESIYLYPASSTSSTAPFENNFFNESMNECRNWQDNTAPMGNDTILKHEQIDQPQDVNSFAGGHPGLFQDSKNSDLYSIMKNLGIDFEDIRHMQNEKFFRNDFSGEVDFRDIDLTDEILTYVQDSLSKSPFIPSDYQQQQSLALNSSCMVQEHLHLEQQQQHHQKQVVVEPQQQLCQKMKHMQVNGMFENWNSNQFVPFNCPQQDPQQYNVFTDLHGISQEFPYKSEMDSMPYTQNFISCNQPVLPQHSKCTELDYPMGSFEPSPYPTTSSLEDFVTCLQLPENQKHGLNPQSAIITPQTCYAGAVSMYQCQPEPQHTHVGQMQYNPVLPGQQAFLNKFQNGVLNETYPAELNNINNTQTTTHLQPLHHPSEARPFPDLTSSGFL

On to `CCCCCCCC/C=C\CCCCCCCC(=O)OC`, for which the Potency result in assay [1], in assay [2], in assay [3], in assay [4], in assay [5] and in assay [6] was “inactive” in each case. Besides, the Potency result in assay [7], in assay [8] and in assay [9] was “inactive” throughout.
As for `Cc1ccccc1N1C(=O)c2cc(S(N)(=O)=O)c(Cl)cc2NC1C` (stereo unspecified), the Potency entry in assay [1], in [2], in assay [3], in assay [4], in assay [5] and in assay [6] was “inactive” each time. Besides, the Potency entry in assay [7] and in assay [8] was “inactive” each time.
For `COC(=O)CC(=O)C(C)(C)C`, the Potency entry in assay [1], in [2], in assay [3], in assay [10], in [6] and in [7] was “inactive” each time. Besides, the Potency entry in assay [8] and in assay [9] was “inactive” each time.
On to `NCC1CCCC(CN)C1` (stereo unspecified), for which the Potency entry in assay [1], in [2], in [3], in [4], in assay [5] and in [6] was “inactive” throughout. The Potency result in [7], in assay [8] and in assay [9] was “inactive” throughout.
For the compound `CC(C)C(=O)O`, the Potency result in [1], in assay [2], in [3], in [4], in assay [5] and in assay [6] was “inactive” throughout. Besides, the Potency entry in assay [7] and in assay [8] was “inactive” throughout.
With `CCCCCCCCCOC(C)=O`, the Potency result in assay [1], in [2], in assay [3], in assay [10], in [5] and in [6] was “inactive” in each case. Also, the Potency entry in assay [7], in [8] and in assay [9] was “inactive” each time.
With `COC(=O)[C@@H]1CC2=CC(=O)CC[C@]2(C)[C@@]23O[C@@H]2C[C@@]2(C)[C@@H](CC[C@@]24CCC(=O)O4)[C@H]13`, the Potency result in assay [1], in [2], in [3], in assay [4], in assay [5] and in [6] was “inactive” each time. The Potency entry in assay [7], in assay [8] and in assay [9] was “inactive” in each case.
With `O=C(Nc1ccccc1)Nc1ccccc1`, the Potency in [1] was 30.8 µM (active). Besides, the Potency result in assay [2], in assay [3], in assay [4], in assay [5], in assay [6] and in [7] was “inactive” throughout. The Potency entry in [8] and in assay [9] was “inactive” in each case.
As to `O=C(CS)OCCOC(=O)CS`, the Potency entry in assay [1], in assay [2], in assay [3], in assay [4], in [5] and in [6] was “inactive” in each case. The Potency result in assay [7], in [8] and in [9] was “inactive” each time.
As to `CCCCOC(=O)CCS`, the Potency result in [1], in [2], in assay [3], in [4], in assay [5] and in assay [6] was “inactive” each time. Further, the Potency result in [7], in assay [8] and in assay [9] was “inactive” each time.
For the compound `C=CC(C)(O)CCCC(C)CCCC(C)CCCC(C)C` (stereo unspecified), the Potency result in assay [1], in assay [2], in assay [3], in assay [4], in [5] and in assay [6] was “inactive” in each case. The Potency entry in assay [7], in assay [8] and in assay [9] was “inactive” in each case.
With `C=C(C)C(=O)OCCOC(=O)CC(C)=O`, the Potency entry in assay [1], in [2], in assay [3], in [10], in [5] and in [6] was “inactive” each time. Also, the Potency result in assay [7], in [8] and in assay [9] was “inactive” throughout.
As for `Cc1ccc(S(=O)(=O)NC2CCCCC2)cc1`, the Potency entry in assay [1], in [2], in assay [3], in [4], in assay [5] and in assay [6] was “inactive” throughout. Besides, the Potency result in [7], in [8] and in assay [9] was “inactive” throughout.
Take `CCCC1C(CC)=CC(CC)=CN1c1ccccc1` (stereo unspecified): the Potency result in assay [1], in assay [2], in [3], in [4], in [6] and in assay [7] was “inactive” throughout. Also, the Potency entry in [8] is “inactive”. The Potency in [5] is 54.5 µM (active).
With `OC(CCCN1CCCCC1)(c1ccccc1)c1ccccc1`, the Potency result in [1], in assay [2], in [3], in assay [4], in [5] and in assay [6] was “inactive” each time. Also, the Potency result in [7] and in [8] was “inactive” in each case.
Consider `CC(=O)[C@H]1CC[C@H]2[C@@H]3C=CC4=CC(=O)CC[C@@]4(C)[C@@H]3CC[C@]12C`, for which the Potency result in assay [1], in assay [2], in [3], in assay [4], in assay [6] and in assay [7] was “inactive” each time. The Potency result in assay [8] and in assay [9] was “inactive” throughout. Further, the Potency in [5] is 13.3 µM (active).
Regarding `CCCCC(CC)COC(=O)COc1ccc(Cl)cc1C` (stereo unspecified), the Potency entry in assay [1], in assay [2], in assay [3], in assay [4], in assay [5] and in assay [6] was “inactive” throughout. Further, the Potency entry in assay [7], in assay [8] and in [9] was “inactive” throughout.
For the compound `CCCCCCCCCCCCCCCCBr`, the Potency entry in [1], in assay [2], in assay [3], in assay [10], in [5] and in assay [6] was “inactive” in each case. Also, the Potency entry in [7], in assay [8] and in [9] was “inactive” in each case.
Turning to `CCC(C)(O)CCC=C(C)C` (stereo unspecified), the Potency entry in [1], in assay [2], in assay [3], in [10], in [5] and in assay [6] was “inactive” throughout. Besides, the Potency entry in [7], in assay [8] and in [9] was “inactive” throughout.
`CCCc1c(OCCCOc2ccc(OCC(=O)O)cc2)ccc(C(C)=O)c1O`: the Potency result in assay [1], in assay [2], in [4], in assay [5], in assay [6] and in [7] was “inactive” throughout. Further, the Potency entry in assay [8] is “inactive”. The Potency in [3] was 0.275 µM (active).
As to `c1cnc2c(n1)CCCC2`, the Potency result in assay [1], in assay [2], in assay [3], in [4], in [5] and in [6] was “inactive” in each case. Besides, the Potency entry in assay [7], in assay [8] and in assay [9] was “inactive” each time.
Consider `CCC(C)(C)C1CCC(O)CC1` (stereo unspecified), for which the Potency entry in assay [1], in assay [2], in assay [3], in assay [4], in assay [5] and in assay [6] was “inactive” throughout. The Potency entry in assay [7], in assay [8] and in assay [9] was “inactive” each time.
On to `CCOC(=O)CC(=O)C(=O)OCC`, for which the Potency entry in assay [1], in assay [2], in [3], in assay [4], in [5] and in assay [6] was “inactive” in each case. In addition, the Potency entry in assay [7], in assay [8] and in [9] was “inactive” throughout.
Consider `Nc1ccc(S(=O)(=O)O)cc1`, for which the Potency entry in assay [1], in assay [2], in assay [3], in assay [10], in assay [5] and in [6] was “inactive” throughout. Moreover, the Potency result in assay [7], in assay [8] and in assay [9] was “inactive” in each case.
In the case of `CCOC(=N)CC(=O)OCC`, the Potency result in assay [1], in assay [2], in assay [3], in assay [4], in assay [5] and in assay [6] was “inactive” throughout. Besides, the Potency entry in [7] and in [8] was “inactive” in each case.
As for `N#C/C(=C1\SCC(c2ccccc2Cl)S1)n1ccnc1` (stereo unspecified), in assay [1], the Potency was 7.5 µM (active). The Potency result in [2], in assay [3], in [4], in assay [5], in assay [6] and in assay [7] was “inactive” throughout.
Turning to `CCCCCCCCSCCO`, the Potency result in assay [1], in [2], in assay [3], in assay [4], in assay [5] and in [6] was “inactive” each time. Besides, the Potency result in [7], in assay [8] and in assay [9] was “inactive” each time.
Take `CC(CCO)CCc1ccccc1` (stereo unspecified): the Potency entry in assay [1], in assay [2], in [3], in [10], in assay [6] and in assay [7] was “inactive” throughout. Besides, the Potency result in assay [8] and in [9] was “inactive” in each case.
In the case of `O=C(O)c1snc(Cl)c1Cl`, in [1], the Potency is 61.1 µM (active). Besides, the Potency entry in [2], in assay [3], in assay [10], in assay [5], in assay [6] and in assay [7] was “inactive” in each case.
Consider `CCN(Cc1cccc(S(=O)(=O)O)c1)c1ccc(C(=C2C=CC(=[N+](CC)Cc3cccc(S(=O)(=O)[O-])c3)C=C2)c2ccccc2)cc1`, for which the Potency entry in [1], in [2], in assay [3], in [4], in assay [6] and in assay [7] was “inactive” each time. The Potency entry in assay [8] and in assay [9] was “inactive” throughout. In [5], the Potency is 38.3 µM (active).
Turning to `CCOC(=O)OCC`, the Potency result in assay [1], in assay [2], in assay [3], in assay [4], in assay [5] and in assay [6] was “inactive” each time. The Potency result in assay [7], in assay [8] and in assay [9] was “inactive” each time.
As to `CC(=O)OCC(=O)[C@@]12OC(C)(C)O[C@@H]1C[C@H]1[C@@H]3C[C@H](F)C4=CC(=O)C=C[C@]4(C)[C@@]3(F)[C@@H](O)C[C@@]12C`, the Potency result in assay [1], in assay [2], in assay [3], in assay [4], in assay [5] and in assay [6] was “inactive” in each case. The Potency result in [7], in assay [8] and in assay [9] was “inactive” in each case.
